High-throughput results as filed in PubChem.
Most compounds without a hit are left out; they make up all but 10% or so of the library.
G9a inh: blocks human histone lysine methyltransferase G9a. Potency, µM (highest dose often 102 µM), for the others: at the top dose activity, negative = inhibition, hits mostly inhibitors. G9a H3K9 monomethylation, AlphaScreen, 2 h. 8.8% of 350,000 active. AID 504332; also: % is scaled to controls: 0 for no effect and ±100 for the full control effect; nearly all actives have a fitted effect of over 75% in size
Target sequence (Q96KQ7 913-1193 limits assumed): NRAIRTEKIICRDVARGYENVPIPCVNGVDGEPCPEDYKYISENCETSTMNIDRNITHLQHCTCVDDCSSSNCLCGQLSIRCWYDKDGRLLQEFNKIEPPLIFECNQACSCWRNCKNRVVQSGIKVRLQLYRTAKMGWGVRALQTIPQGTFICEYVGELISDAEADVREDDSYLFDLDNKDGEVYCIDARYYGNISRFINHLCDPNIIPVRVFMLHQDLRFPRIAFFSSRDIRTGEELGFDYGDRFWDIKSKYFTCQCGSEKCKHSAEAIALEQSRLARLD
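Enzyme 20 nM + cpd, 15 min RT; add b-H3K9 pep 500 nM / SAM 20 uM; 2 h RT; anti-H3K9me1 Ab 0.5 ug/mL + SA donor / anti-rabbit acceptor beads 20 ug/mL each, 10 min; AlphaScreen read.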
HP1b binding inh: inhibitors of HP1-beta chromodomain binding to methylated histone tails. AlphaScreen HP1-beta / biotin-H3K9me3 peptide binding. Potency, µM (highest dose often 114 µM), for inactives: top-dose activity change, negative = inhibition, actives largely listed as inhibitors. 0.56% of 390,000 active; also: nearly all actives have a fitted effect of over 70% in size
Target sequence (P83916 whole entry, looked up): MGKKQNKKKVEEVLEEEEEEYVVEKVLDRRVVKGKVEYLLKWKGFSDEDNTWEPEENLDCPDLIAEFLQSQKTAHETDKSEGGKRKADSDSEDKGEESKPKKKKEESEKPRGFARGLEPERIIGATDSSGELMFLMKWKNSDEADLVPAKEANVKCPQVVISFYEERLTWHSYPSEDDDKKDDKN
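AlphaScreen: HP1-beta (50 nM) preformed 30 min with biotin-H3(1-18)K9me3 peptide (50 nM) in PBS pH 7.4, 0.01% Tween-20. Compound added for 30 min at RT, then streptavidin donor/nickel chelate acceptor beads (10 ug/mL) for 30 min.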
JMJD2A Tudor: blocks the human JMJD2A Tudor domain; AlphaScreen JMJD2A-Tudor / H3K4me3 peptide binding; Potency, µM (doses to about 114 µM), without a hit: at the top dose activity change, negative = inhibition, usual class: inhibitors; 4.4% of 390,000 active; AID 504339; also: % is scaled to controls: 0 for no effect and ±100 for the full control effect; nearly all actives have a fitted effect of over 50% in size
BAZ2B block: blocks human BAZ2B | 4.4% of 360,000 active | AlphaScreen BAZ2B-H3K14Ac peptide displacement | Q9UIF8 | AID 504333 | Potency, µM (doses to about 114 µM), inactives show top-dose activity change, negative = inhibition, actives largely listed as inhibitors; also: % is scaled to controls: 0 for no effect and ±100 for the full control effect; nearly all actives have a fitted effect of over 60% in size
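AlphaScreen displacement: compounds (up to 110uM) incubated 30 min at room temperature with a preformed 50 nM BAZ2B/50 nM biotinylated H3K14Ac peptide complex in PBS pH 7.4 with Tween-20. Donor and acceptor beads at 10 ug/mL final added, 20 min light-protected before reading.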
GLS inh: inhibitors of human glutaminase (GLS). GLS enzymatic activity, qHTS titration. Potency, µM (highest dose often 45.5 µM), without a hit: top-dose activity change, negative = inhibition, actives largely listed as inhibitors. 0.21% of 410,000 active; also: % is scaled to controls: 0 for no effect and ±100 for the full control effect
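hKGA; 45 mM KH2PO4 pH 8.2 + 0.02% Tween-20; cpd via pin tool; 1 mM Gln soln; GluOx/HRP/Amplex Red; RT 30 min; fluor. t0 & final.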
Starred values were filed as active, the others as inactive; ? = inconclusive; · = no result given; ! = not active in a repeat; [ ] = dose if it differs, or a comment. Calls follow the shape of the dose curve; as a rule, active = well fitted curve in the direction sought with a large enough effect; inconclusive = small, poorly fitted or top-dose-only effect, or another doubt; inactive = no such curve, though single readings can be large; an effect the other way counts as inactive or inconclusive. Potency is read from the fitted curve at half-maximal effect.

SMILES	G9a inh	HP1b binding inh	JMJD2A Tudor	BAZ2B block	GLS inh
O=C(c1ccccc1)c1cnc(-c2ccc(Cl)cc2)s1	13%	58%	8%	-1%	·
C#Cc1ccc([C@@H]2C=C(C(=O)OCC=C)O[C@H](OCCCCO)C2)cc1	?	30%	-34%	50µM*	-4%
Cc1ccc(/C=N/NC(=O)c2nnn(-c3nonc3N)c2CSc2ccc(Cl)cc2)cc1	2%[59 µM]	39%	-12%	-18%	0%
COc1cc(C(=S)N2CCOCC2)ccc1OC(=O)c1ccc(Br)cc1	-43%	18%	-31%	-33%	0%
c1ccc(CNC2CC3CCC2C3)cc1 (stereo unspecified)	·	9%[57 µM]	-12%	·	-9%
C=C(C)C(=O)N1CC2(CC(c3cccc(NC(=O)/C=C\C=C/C)c3)=NO2)C[C@H]1C(N)=O (stereo partly specified)	?	-22%	11µM*	-17%	3%
Cc1sc2ncnc(N3CCN(Cc4ccccc4)CC3)c2c1-c1ccccc1	-18%	?	?	32µM*	-2%
O=C(C[n+]1cn(C(F)F)c2ccccc21)c1ccc(Br)cc1	-7%[59 µM]	40%	-22%	50µM*	-15%
Cc1ccn2c(Nc3ccccc3C)c(-c3ccccn3)nc2c1	?	?	45µM*!	22µM*	14%
CSc1ccccc1-c1nnc(NC(=O)Cc2ccccc2)o1	44%[59 µM]	45%	3%	-13%	-1%
O=S(=O)(c1ccccc1)N1CCN(Cc2ccccc2)c2ccccc21	·	22%	-5%	·	8%
Cc1nnc(SCC2=C(C(=O)O)N3C(=O)C(NC(=O)C(C)n4nc(C(F)(F)F)cc4C)C3SC2)s1 (stereo unspecified)	?	25%	63µM*	50µM*	-13%
COc1ccc(/C=C2\SC(N3CCc4ccccc4C3)=NC2=O)cc1OC	13µM*	?	?	-37%	18%
COC(=O)c1ccc(C(=O)OC)c(NC(=O)N2CC3CCCN3c3ccccc32)c1 (stereo unspecified)	14µM*	-17%	?	25µM*	12%
O=c1c([N+](=O)[O-])c(O)c2cccc3c2n1CCC3	79µM*	35%	?	?	-20%
Cc1c(-c2ccccc2)nc2ccccc2c1C(=O)Nc1ccncc1	-7%	21%	-29%	-5%	-8%
COc1ccc(C(Nc2ccccn2)c2c(NC(=O)c3ccco3)sc(C)c2C)cc1 (stereo unspecified)	45µM*	6%	?	?	-6%
N#CC(C#N)=CC1=C2OC(c3ccccc3)=CC(c3ccccc3)=C2CCC1	?	2.8µM*	2.2µM*	?	4%
CC1(C)CC(=O)C/C(=N/Nc2nc3ccccc3s2)C1	50µM*	14%	?	?	17%
CCc1cc(C(=O)N(CCCOC)c2c(N)n(Cc3ccccc3)c(=O)[nH]c2=O)sc1C	13µM*	38%	-2%	7%	-16%
COc1ccc([C@@H]2CC=C(C(=O)O)[C@H](c3ccc(C)cc3)N2S(=O)(=O)c2ccc(C)cc2)cc1OC	·	25%	-28%	·	16%
Cn1cncc1CNc1ncnc2ccc(-c3ccc4c(c3)OCO4)cc12	·	·	56µM*	·	·
Cc1ccc(CN(C)C(=O)CCc2nc3sc4c(c3c(=O)[nH]2)CCCC4)o1	·	-10%	71µM*	-37%	-13%
CCCCC1(CO)C(=O)N(c2ccccc2)N(c2ccccc2)C1=O	·	11%	-23%	-8%	10%
CCCCOc1ccc(C(=O)CCN2CCCCC2)cc1	10µM*	84%	-8%	-23%	1%
SMILES	G9a inh	HP1b binding inh	JMJD2A Tudor	BAZ2B block	GLS inh
O=C(N/N=C/c1ccc([N+](=O)[O-])o1)c1cc(-c2ccc(-c3ccccc3)cc2)nc2ccccc12	-1%	12%	-34%	-1%	0%
COC1=CC(=O)C(C2CC(=O)c3c(O)cc(O)cc3O2)=CC1=O (stereo unspecified)	·	?	79µM*	·	30%
CC(OC(=O)CCc1nc2ccccc2c(=O)[nH]1)C(=O)NCc1ccc2c(c1)OCO2 (stereo unspecified)	9%[12.7 µM]	11%	-2%	-7%	1%
On1cnnc1-c1ccccc1	-12%	27%	-3%	32%	1%
O=C(COC(=O)c1ccccn1)Nc1cccnc1Cl	28µM*	-1%	?	79µM*	-4%
O=C(c1nc2n(n1)C(c1ccc(Cl)cc1)C=C(c1ccccc1)N2)N1CCOCC1 (stereo unspecified)	3.5µM*	14%	-24%	-33%	2%
O=C(CSc1nnc(-c2ccccc2)n1-c1ccc(Cl)cc1)NC1CCS(=O)(=O)C1 (stereo unspecified)	20%[59 µM]	8%	-11%	-1%	8%
Oc1cc(O)c2c(c1)O[C@H](c1ccc(O)c(O)c1)[C@@H](O)C2	28µM*!	20%	-10%	0%	76%
Cc1oc2cc([N+](=O)[O-])c(O)c([N+](=O)[O-])c2c1C(=O)c1ccc(Cl)cc1	·	?	50µM*	32µM*	19%
CCOC(=O)C1=C(C)N(c2ccc(C)c(C)c2)C(=O)/C1=C\c1ccco1	35µM*	-51%	32µM*	32µM*	-9%
COc1ccc(-n2c(CN3CCOCC3)nc3ccc([N+](=O)[O-])cc3c2=O)c(OC)c1	45µM*	26%	-24%	-28%	-6%
Cc1ccc(Cn2c(SCc3cccnc3)nc3c2c(=O)n(C)c(=O)n3C)cc1	-3%[59 µM]	18%	-18%	-8%	4%
Cn1c(NC(=O)c2ccccc2)cc(=O)n(C)c1=O	-37%	24%	-2%	-3%	3%
OCCNCc1cccc2ccccc12	-37%[59 µM]	2%	-13%	-30%	20%
COc1ccc(NC(=O)CCS(=O)(=O)c2ccc3c(c2)CCCN3C(C)=O)cc1	6%[59 µM]	34%	-11%	6%	13%
Cn1nnnc1SCCNCc1ccc(OCc2ccc(Cl)cc2)cc1	5%[59 µM]	38%	-25%	-31%	5%
C/C(=N/Nc1ccnc2cc(Cl)ccc12)c1ccc(O)cc1	22%[2.33 µM]	-13%	?	45µM*	18%
Cc1ccc2nc(SCC(=O)Nc3ccccc3F)nc(=O)n2c1	8%	26%	1%	10%	-11%
COc1ccc(OC)c(NC(=O)Cn2c(=O)n(Cc3ccco3)c(=O)c3cc(OC)c(OC)cc32)c1	-7%[59 µM]	20%	-21%	?	0%
Cc1cc(C(=O)N/N=C/c2cc(Br)cc([N+](=O)[O-])c2O)c2ccccc2n1	?	?	?	50µM*	17%
Cc1ccc2oc(C(=O)Nc3ccc(S(=O)(=O)Nc4ncccn4)cc3)cc(=O)c2c1	-1%[59 µM]	47%	-8%	1%	-6%
CCc1ccc(C(=O)c2cn(CC(=O)Nc3ccc4c(c3)OCO4)c3ccc(OC)cc3c2=O)cc1	14µM*	-10%	8.9µM*	79µM*	-5%
Cc1csc(NC(=O)c2ccc3ccccc3n2)n1	2%	9%	?	-25%	-4%
Cc1cc(Cl)c(OCCCNC2CCCC2)c(Br)c1	10µM*	-37%	22µM*	?	0%
O=C(O)c1cc(-c2ccc(/C=N/Nc3ccc(Cl)cc3)o2)ccc1Cl	?	-2%	?	-34%	0%
CCN(CC)C(=O)c1sc(NC(=O)Cc2ccccc2)c(C#N)c1C	1%[59 µM]	18%	-22%	-14%	-5%
COc1cc(C(=O)NCCC(=O)NC2CCCCC2)cc(OC)c1OC	15%	20%	-10%	-7%	-2%
